PubChem BioAssay (NCI)
About 79,000 compounds went through this panel and 15% of them were active in at least one assay; those are over-represented in the sample as a whole. The source made the active and inactive calls. Cut-off read from the data, not from the text of the source: active = growth inhibition above about 70%; inactive = the rest.

Test: NCI Yeast Anticancer Drug Screen. Data for the rad52 strain (AID 147);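 note: 0% = growth of vehicle-treated control cultures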
Conditions: S. cerevisiae rad52 mutant growth inhibition; at 11.0 µM; hits give high values
Method in brief: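 Growth of repair-deficient yeast cells was compared between compound-treated and vehicle-treated cultures to give percent inhibition.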

Row | SMILES | growth inhibition
1 | O=P(NC1CCCCC1)(OCc1ccccc1)OCc1ccccc1 | 16% (inactive)
2 | COc1oc(C(=O)NC2CCCCC2)c(-c2ccc(Cl)cc2)c1S(=O)(=O)c1ccccc1 | 56% (inactive)
3 | CCOc1ccc(NC(=O)C2=C(C)NC(C)=C(C(=O)Nc3ccc(OCC)cc3)C2c2cccc([N+](=O)[O-])c2)cc1 | 5% (inactive)
4 | CC1(C)CC(=O)C(/C=N/c2nc(-c3ccccc3)cs2)=C(O)C1 | 19% (inactive)
5 | COc1nc2c(c(=O)n1C)N=C(c1ccccc1)[C@H](C(CC(=O)c1ccccc1)c1ccccc1)C(c1ccccc1)N2 (stereo not given in full) | 34% (inactive)
6 | Nc1ncnc2c1ncn2C1OC(CO)CC1O (stereo not given) | 24% (inactive)
7 | CCOC(=O)C1N=[N+](c2ccccc2)C(=O)/C1=C\n1c(=S)[nH]c2ccc([N+](=O)[O-])cc21 (stereo not given) | 2% (inactive)
8 | CNC(=O)OCc1c(COC(=O)NC)c2n(c1C)-c1ccc(OC)cc1CCC2 | -20% (inactive)
9 | Cc1ccc(CC2(OCCN(C)C)CCC(C(C)(C)C)CC2)cc1 (stereo not given) | 8% (inactive)
10 | CCCC/C=C/C(C)(C(=O)OCC)C(=O)OCC | -1% (inactive)
11 | O=C(/C=C(/c1ccccc1)N1CCCCC1)c1ccccc1 | 5% (inactive)
12 | CCc1nc2ccc(NCCN(C)C)c3c(=O)c4ccccc4n1c23 | 60% (inactive)
13 | Cc1sc2ccc3ccccc3c2[n+]1C | -17% (inactive)
14 | COc1c(O)c(C=O)c(Br)c(C=O)c1O | 17% (inactive)
15 | Cc1ccc(Cl)cc1NC(=O)OCCN(C)C(=O)Nc1cc(Cl)ccc1C | -36% (inactive)
